Reference: the supplement of paper PMC8371130
Structures can show the parent of a compound that is named as a salt.

Tested on: HL-1
Test: relative cell viability (CellTiter-Glo) vs DMSO control (% of DMSO control); higher = more viable cells
Summary of the method: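 Viability of HL-1 mouse atrial cardiomyocytes was assessed by CellTiter-Glo luminescence and normalised to vehicle-treated control cells. Cells were plated in 384-well plates at 1000 cells per well with compounds at 40, 200, 1000 or 5000 nM in 0.01% DMSO, and one day later were placed at 1% O2 for 48 h, then reoxygenated for 24 h, or kept in normoxia for the same duration.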

[1] = oxygen condition: hypoxia 48 h (1% O2) + reoxygenation 24 h, 40 nM
[2] = oxygen condition: hypoxia 48 h (1% O2) + reoxygenation 24 h, 200 nM
[3] = oxygen condition: hypoxia 48 h (1% O2) + reoxygenation 24 h, 1000 nM
[4] = oxygen condition: hypoxia 48 h (1% O2) + reoxygenation 24 h, 5000 nM
[5] = oxygen condition: normoxia 72 h, 40 nM
[6] = oxygen condition: normoxia 72 h, 200 nM
[7] = oxygen condition: normoxia 72 h, 1000 nM
[8] = oxygen condition: normoxia 72 h, 5000 nM

Structure (SMILES) | relative cell viability [1] | relative cell viability [2] | relative cell viability [3] | relative cell viability [4] | relative cell viability [5] | relative cell viability [6] | relative cell viability [7] | relative cell viability [8]
C=CC[C@]1(O)CC[C@H]2[C@@H]3CCC4=CC(=O)CCC4=C3C=C[C@@]21C [Altrenogest] | 105 | 110 | 106 | 108 | 104 | 107 | 102 | 105
CN1C(=O)COc2c(C(=O)NC3CN4CCC3CC4)cc(Cl)cc21 (stereo not given) [Azasetron HCl] | 98.7 | 97.9 | 105 | 106 | 94.8 | 98.3 | 110 | 107
C=CCN1CC[C@]23c4c5ccc(O)c4O[C@H]2C(=O)CC[C@@]3(O)[C@H]1C5 [Naloxone HCl] | 109 | 103 | 104 | 117 | 104 | 104 | 109 | 113
CN(C)C(=O)Oc1cccc([N+](C)(C)C)c1 [Neostigmine bromide] | 106 | 100 | 97.4 | 113 | 101 | 105 | 103 | 109
Cc1cccc(C)c1NC1=NCCCS1 [Xylazine HCl] | 99.5 | 101 | 103 | 107 | 106 | 98.1 | 102 | 105
COc1ccc(OC)c(C(O)C(C)N)c1 (stereo not given) [Methoxamine HCl] | 107 | 102 | 101 | 102 | 102 | 105 | 80.9 | 123
CN1[C@@H]2CC[C@H]1C[C@@H](OC(=O)[C@H](CO)c1ccccc1)C2 [Hyoscyamine] | 104 | 103 | 109 | 106 | 109 | 101 | 114 | 116
CC(=O)O[C@H]1C[C@@H]2CC[C@@H]3[C@H](CC[C@@]4(C)[C@H]3C[C@H]([N+]3(C)CCCCC3)[C@@H]4OC(C)=O)[C@@]2(C)C[C@@H]1[N+]1(C)CCCCC1 [Pancuronium] | 103 | 101 | 102 | 109 | 101 | 105 | 108 | 101
Cc1cccc([C@H](C)c2c[nH]cn2)c1C [Dexmedetomidine] | 112 | 105 | 106 | 107 | 107 | 104 | 118 | 116
C#C[C@]1(O)C=C[C@H]2[C@@H]3CCC4=CC(=O)CC[C@@H]4[C@H]3CC[C@@]21CC [Gestodene] | 102 | 100 | 109 | 107 | 111 | 103 | 105 | 106
Cc1cccc([C@H](C)c2c[nH]cn2)c1C [Dexmedetomidine HCl] | 111 | 107 | 102 | 89.4 | 106 | 96.7 | 98.5 | 99.5
N.N.[Cl][Pt][Cl] [Cisplatin] | 91.6 | 77.8 | 80.1 | 111 | 82.7 | 80.6 | 89.5 | 110
C[C@]12CC[C@H](O)CC1=CC[C@@H]1[C@@H]2CC[C@]2(C)C(=O)CC[C@@H]12 [Dehydroepiandrosterone] | 102 | 94 | 96.2 | 111 | 95.4 | 95.8 | 93.8 | 111
CN1c2ccccc2C(NCCCCCCC(=O)O)c2ccc(Cl)cc2S1(=O)=O (stereo not given) [Tianeptine sodium] | 106 | 105 | 108 | 106 | 98.8 | 103 | 104 | 110
CC[N+]1(C)CCCC(OC(=O)C(O)(c2ccccc2)c2ccccc2)C1 (stereo not given) [Pipenzolate Bromide] | 101 | 98.3 | 102 | 105 | 100 | 111 | 101 | 116
CCN(C)C(=O)Oc1cccc([C@H](C)N(C)C)c1 [Rivastigmine tartrate] | 105 | 102 | 110 | 109 | 99.9 | 106 | 108 | 105
Cc1cccc(C)c1NC(=O)CN1CCCC1=O [Nefiracetam] | 101 | 99.1 | 102 | 104 | 101 | 97.1 | 105 | 101
C[N+](C)(C)CCCCCCCCCC[N+](C)(C)C [Decamethonium bromide] | 106 | 103 | 107 | 112 | 107 | 103 | 106 | 117
CCCN1C[C@H](CSC)C[C@@H]2c3cccc4[nH]cc(c34)C[C@H]21 [Pergolide mesylate] | 103 | 100 | 106 | 109 | 105 | 102 | 110 | 120
CNCC(=O)c1ccc(O)c(O)c1 [Adrenalone HCl] | 97.4 | 101 | 106 | 108 | 99.1 | 105 | 99.6 | 107
Cc1cccc(Cc2c[nH]cn2)c1C [Detomidine HCl] | 100 | 94.5 | 101 | 103 | 92.9 | 88.2 | 98.6 | 113
O=P1(N(CCCl)CCCl)NCCCO1 (stereo not given) [Cyclophosphamide monohydrate] | 100 | 94.2 | 97.1 | 108 | 104 | 97 | 106 | 111
CNC1CC(N)C(O)C(OC2OC(CO)C(O)C3OC4(OC(C(N)CO)C(O)C(O)C4O)OC23)C1O (stereo not given) [Hygromycin B] | 108 | 102 | 107 | 110 | 104 | 106 | 110 | 106
O=C(O[C@H]1C[C@H]2CC[C@@H](C1)[N+]21CCCC1)C(O)(c1ccccc1)c1ccccc1 [Trospium chloride] | 95 | 98.6 | 90.1 | 105 | 103 | 95.1 | 95.8 | 101
C/C=C(\C)C(=O)N[C@@H](c1ccccc1)[C@@H](O)C(=O)O[C@H]1C[C@@]2(O)[C@@H](OC(=O)c3ccccc3)[C@@H]3[C@]4(OC(C)=O)CO[C@@H]4C[C@H](O)[C@@]3(C)C(=O)[C@H](OC(C)=O)C(=C1C)C2(C)C [Cephalomannine] | 24.9 | 28 | 23.6 | 28 | 21.5 | 21.7 | 20.2 | 25.3
CC(C)N(CCNC(=O)CN1CCCC1=O)C(C)C [Pramiracetam] | 104 | 103 | 106 | 112 | 98.6 | 104 | 107 | 111
O=C1CC[C@@]2(O)[C@H]3Cc4ccc(O)c5c4[C@@]2(CCN3CC2CC2)[C@H]1O5 [Naltrexone HCl] | 102 | 106 | 99.6 | 108 | 107 | 106 | 113 | 110
COC(=O)C1=CCCN(C)C1 [Arecoline] | 105 | 108 | 106 | 111 | 109 | 112 | 109 | 111

Structure (SMILES) | relative cell viability [1] | relative cell viability [2] | relative cell viability [3] | relative cell viability [4] | relative cell viability [5] | relative cell viability [6] | relative cell viability [7] | relative cell viability [8]
O=c1[nH]c2ccccc2n1CCCN1CCC(n2c(=O)[nH]c3cc(Cl)ccc32)CC1 [Domperidone] | 104 | 105 | 102 | 109 | 100 | 98.5 | 101 | 113
CCC1(c2ccc(N)cc2)CCC(=O)NC1=O (stereo not given) [Aminoglutethimide] | 104 | 99.3 | 89.1 | 72.3 | 99.4 | 93.8 | 92.1 | 66.7
NCCc1c[nH]c2ccc(O)cc12 [Serotonin HCl] | 102 | 96.6 | 99.8 | 107 | 101 | 101 | 100 | 113
CCOC(=O)c1cncn1[C@H](C)c1ccccc1 [Etomidate] | 101 | 107 | 118 | 115 | 104 | 109 | 104 | 109
O=P1(NCCCl)OCCCN1CCCl (stereo not given) [Ifosfamide] | 110 | 117 | 124 | 109 | 103 | 101 | 117 | 112
OC(c1ccccc1)(c1ccccc1)C1CCNCC1 [Azacyclonol] | 104 | 104 | 106 | 108 | 108 | 101 | 104 | 115
C[C@@H]1O[C@@H](O[C@H]2C[C@@H](O)[C@]3(CO)[C@H]4[C@H](O)C[C@]5(C)[C@@H](C6=CC(=O)OC6)CC[C@]5(O)[C@@H]4CC[C@]3(O)C2)[C@H](O)[C@H](O)[C@H]1O [Ouabain] | 101 | 103 | 95.3 | 115 | 105 | 105 | 98.8 | 124
CCC(COC(=O)c1cc(OC)c(OC)c(OC)c1)(c1ccccc1)N(C)C (stereo not given) [Trimebutine] | 104 | 95.7 | 100 | 103 | 98.5 | 98.1 | 101 | 104
O=C(O[C@H]1C[N+]2(CCCOc3ccccc3)CCC1CC2)C(O)(c1cccs1)c1cccs1 [Aclidinium Bromide] | 104 | 108 | 108 | 110 | 103 | 115 | 106 | 121
C[C@]12CCC(=O)C=C1C=C[C@@H]1[C@@H]2CC[C@@]2(C)[C@H]1CC[C@@]2(O)CCC(=O)O [Potassium Canrenoate] | 100 | 96.7 | 97.6 | 103 | 101 | 98.6 | 94.2 | 108
C=C1C[C@@H]2[C@H](CC[C@]3(C)C(=O)CC[C@@H]23)[C@@]2(C)C=CC(=O)C=C12 [Exemestane] | 108 | 98.9 | 107 | 105 | 107 | 106 | 124 | 112
CC(O)(CS(=O)(=O)c1ccc(F)cc1)C(=O)Nc1ccc(C#N)c(C(F)(F)F)c1 (stereo not given) [Bicalutamide] | 106 | 107 | 107 | 104 | 106 | 111 | 110 | 107
Cn1c(CCCC(=O)O)nc2cc(N(CCCl)CCCl)ccc21 [Bendamustine HCL] | 111 | 111 | 108 | 110 | 114 | 114 | 110 | 111
C[N+]1(C)[C@@H]2C[C@@H](OC(=O)[C@H](CO)c3ccccc3)C[C@H]1[C@@H]1O[C@@H]12 [Methscopolamine] | 99.5 | 101 | 100 | 106 | 97.5 | 101 | 101 | 101
CC[C@@]1(O)C(=O)OCc2c1cc1n(c2=O)Cc2cc3ccccc3nc2-1 [Camptothecin] | 104 | 103 | 93.9 | 37.7 | 104 | 105 | 89.7 | 35.6
COc1ccc(C(=O)N2CCCC2=O)cc1 [Aniracetam] | 106 | 111 | 110 | 113 | 101 | 104 | 111 | 116
CC[C@@H](C(N)=O)N1CCCC1=O [Levetiracetam] | 113 | 109 | 118 | 113 | 109 | 113 | 116 | 117
CN1[C@@H]2CC(O)C[C@H]1[C@@H]1O[C@@H]12 (stereo not given in full) [Scopine] | 98.4 | 101 | 100 | 105 | 94.7 | 99.2 | 96.5 | 105
CC(C)NCC(O)c1ccccc1Cl (stereo not given) [Clorprenaline HCL] | 104 | 102 | 106 | 117 | 105 | 102 | 103 | 108
CNC(=O)Oc1ccc2c(c1)[C@]1(C)CCN(C)[C@@H]1N2C [Physostigmine Salicylate] | 89.5 | 84.3 | 69.5 | 41.9 | 84.3 | 84.1 | 64.7 | 48.8
CN(C)C(=O)Oc1ccc[n+](C)c1 [Pyridostigmine Bromide] | 98.7 | 104 | 103 | 103 | 92.1 | 104 | 95.5 | 100
O=C(O)c1nn(Cc2ccc(Cl)cc2Cl)c2ccccc12 [Lonidamine] | 104 | 105 | 109 | 111 | 111 | 102 | 122 | 112
CCC1(c2cccc(O)c2)CCCCN(C)C1 (stereo not given) [Meptazinol HCl] | 97.8 | 103 | 103 | 109 | 97.7 | 98.3 | 102 | 108
C[C@]12CC[C@H]3[C@@H](CC[C@@]45O[C@@H]4C(O)=C(C#N)C[C@]35C)[C@@H]1CC[C@@H]2O [Trilostane] | 101 | 104 | 108 | 107 | 113 | 116 | 102 | 108
COc1ccc(C(CN(C)C)C2(O)CCCCC2)cc1 (stereo not given) [Venlafaxine] | 97.2 | 96.1 | 101 | 102 | 102 | 96.1 | 99.5 | 108
C[C@]12C/C(=C/O)C(=O)C[C@@H]1CC[C@@H]1[C@@H]2CC[C@@]2(C)[C@H]1CC[C@]2(C)O [Oxymetholone] | 104 | 104 | 104 | 114 | 104 | 102 | 105 | 115
CC(=O)O[C@@]12CO[C@@H]1C[C@H](O)[C@@]1(C)C(=O)[C@H](O)C3=C(C)[C@@H](O)C[C@@](O)([C@@H](OC(=O)c4ccccc4)[C@H]21)C3(C)C | 86.6 | 102 | 105 | 113 | 105 | 105 | 103 | 124
